The target in experiment [1] is Insulin receptor (Homo sapiens) (UniProt P06213). To be noted: at 10 µM.
Experiment [2] shares this target. To be noted: at 1 µM.
For experiment [3] the target is unchanged. To be noted: at 10 µM. The source holds these as a separate data set.
For experiment [4], the target named is T1, Interleukin-1 receptor-associated kinase 4 (Homo sapiens) (UniProt Q9NWZ3).
T1 sequence (whole entry): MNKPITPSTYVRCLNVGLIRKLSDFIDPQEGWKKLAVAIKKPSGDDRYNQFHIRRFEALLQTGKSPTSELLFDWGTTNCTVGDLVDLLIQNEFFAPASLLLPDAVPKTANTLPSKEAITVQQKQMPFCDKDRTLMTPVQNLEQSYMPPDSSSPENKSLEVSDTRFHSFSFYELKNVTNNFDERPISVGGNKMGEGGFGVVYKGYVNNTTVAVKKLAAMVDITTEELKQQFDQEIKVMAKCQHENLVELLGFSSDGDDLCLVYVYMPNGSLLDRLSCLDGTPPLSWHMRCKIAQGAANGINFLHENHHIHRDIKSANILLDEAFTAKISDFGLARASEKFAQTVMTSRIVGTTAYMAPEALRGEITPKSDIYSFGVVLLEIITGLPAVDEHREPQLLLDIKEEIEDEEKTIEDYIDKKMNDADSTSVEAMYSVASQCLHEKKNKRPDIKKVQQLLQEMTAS
To be noted: at 10 µM.

The target in experiment [5] is Insulin receptor-related protein (Homo sapiens) (UniProt P14616). To be noted: at 1 µM.
For experiment [6] the target is unchanged. To be noted: at 10 µM.
For experiment [7], the target named is T2, Tyrosine-protein kinase JAK3 (Homo sapiens) (UniProt P52333).
T2 sequence (whole entry): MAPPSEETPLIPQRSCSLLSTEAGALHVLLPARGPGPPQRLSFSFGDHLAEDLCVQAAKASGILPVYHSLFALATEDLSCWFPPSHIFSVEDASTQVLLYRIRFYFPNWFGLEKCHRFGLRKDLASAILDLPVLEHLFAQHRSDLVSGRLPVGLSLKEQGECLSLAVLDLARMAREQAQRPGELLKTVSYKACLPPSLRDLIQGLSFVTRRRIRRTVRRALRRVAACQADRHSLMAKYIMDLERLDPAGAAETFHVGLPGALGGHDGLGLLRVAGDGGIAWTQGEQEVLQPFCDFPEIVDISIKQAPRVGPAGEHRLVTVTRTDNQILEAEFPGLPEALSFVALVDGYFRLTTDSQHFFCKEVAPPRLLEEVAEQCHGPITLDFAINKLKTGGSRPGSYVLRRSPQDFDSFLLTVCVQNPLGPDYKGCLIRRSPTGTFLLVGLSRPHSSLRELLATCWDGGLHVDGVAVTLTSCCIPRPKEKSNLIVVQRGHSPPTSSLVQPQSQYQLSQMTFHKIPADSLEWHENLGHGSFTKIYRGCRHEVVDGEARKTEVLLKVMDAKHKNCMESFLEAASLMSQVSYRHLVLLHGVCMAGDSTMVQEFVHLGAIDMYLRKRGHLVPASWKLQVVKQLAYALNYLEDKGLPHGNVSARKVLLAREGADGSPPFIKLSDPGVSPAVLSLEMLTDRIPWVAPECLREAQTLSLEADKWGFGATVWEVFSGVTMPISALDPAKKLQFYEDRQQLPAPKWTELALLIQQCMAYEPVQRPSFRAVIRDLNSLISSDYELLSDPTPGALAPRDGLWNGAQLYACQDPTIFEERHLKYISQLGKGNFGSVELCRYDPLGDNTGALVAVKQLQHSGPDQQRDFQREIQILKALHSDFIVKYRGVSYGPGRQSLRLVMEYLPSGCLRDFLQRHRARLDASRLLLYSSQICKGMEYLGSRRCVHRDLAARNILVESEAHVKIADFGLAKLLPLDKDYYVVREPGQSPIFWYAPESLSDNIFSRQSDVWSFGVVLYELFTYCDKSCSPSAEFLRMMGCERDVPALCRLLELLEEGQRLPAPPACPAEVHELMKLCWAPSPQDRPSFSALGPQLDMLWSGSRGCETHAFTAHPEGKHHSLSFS
To be noted: at 1 µM.

Experiment [8] has as its target T2, Tyrosine-protein kinase JAK3 (Homo sapiens). To be noted: at 10 µM.
Experiment [9] has as its target Mitogen-activated protein kinase 9 (Homo sapiens) (UniProt P45984). To be noted: at 1 µM.
Experiment [10] has the same target. To be noted: at 10 µM.
Experiment [11] deals with Mitogen-activated protein kinase 10 (Homo sapiens) (UniProt P53779). To be noted: at 1 µM.
Experiment [12] deals with Interleukin-1 receptor-associated kinase 1 (Homo sapiens) (UniProt P51617). The settings on record: at 1 µM.
For experiment [13] the target is unchanged. To be noted: at 10 µM.
Experiment [14] concerns the target T1, Interleukin-1 receptor-associated kinase 4 (Homo sapiens). To be noted: at 1 µM.
The target in experiment [15] is T3, Tyrosine-protein kinase ITK/TSK (Homo sapiens) (UniProt Q08881).
T3 sequence (whole entry): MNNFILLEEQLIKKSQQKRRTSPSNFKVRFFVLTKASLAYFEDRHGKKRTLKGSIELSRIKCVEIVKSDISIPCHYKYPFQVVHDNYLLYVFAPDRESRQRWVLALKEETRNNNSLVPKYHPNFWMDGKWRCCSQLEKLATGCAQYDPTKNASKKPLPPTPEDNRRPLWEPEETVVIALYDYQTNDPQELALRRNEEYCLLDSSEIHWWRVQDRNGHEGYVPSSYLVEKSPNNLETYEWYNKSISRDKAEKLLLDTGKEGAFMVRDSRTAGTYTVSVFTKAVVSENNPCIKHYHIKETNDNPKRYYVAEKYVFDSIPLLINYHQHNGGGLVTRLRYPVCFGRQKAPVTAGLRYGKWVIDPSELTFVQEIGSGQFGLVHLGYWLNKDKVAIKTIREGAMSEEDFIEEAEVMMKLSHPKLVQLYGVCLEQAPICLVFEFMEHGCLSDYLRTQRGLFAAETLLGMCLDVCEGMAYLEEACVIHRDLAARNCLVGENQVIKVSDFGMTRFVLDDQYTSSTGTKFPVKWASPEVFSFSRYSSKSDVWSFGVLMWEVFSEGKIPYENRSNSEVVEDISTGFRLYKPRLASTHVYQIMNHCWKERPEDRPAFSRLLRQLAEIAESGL
To be noted: at 1 µM.

Experiment [16] has as its target T3, Tyrosine-protein kinase ITK/TSK (Homo sapiens). The settings on record: at 10 µM.
Experiment [17] deals with Tyrosine-protein kinase JAK2 (Homo sapiens) (UniProt O60674). The settings on record: at 1 µM.
For experiment [18] the target is unchanged. The settings on record: at 10 µM.
In experiment [19] the target is Mitogen-activated protein kinase 8 (Homo sapiens) (UniProt P45983). The settings on record: at 1 µM.
Experiment [20] shares this target. To be noted: at 10 µM.

Interleukin-1 receptor-associated kinase 1 (Homo sapiens), sequence (P51617 whole entry, looked up): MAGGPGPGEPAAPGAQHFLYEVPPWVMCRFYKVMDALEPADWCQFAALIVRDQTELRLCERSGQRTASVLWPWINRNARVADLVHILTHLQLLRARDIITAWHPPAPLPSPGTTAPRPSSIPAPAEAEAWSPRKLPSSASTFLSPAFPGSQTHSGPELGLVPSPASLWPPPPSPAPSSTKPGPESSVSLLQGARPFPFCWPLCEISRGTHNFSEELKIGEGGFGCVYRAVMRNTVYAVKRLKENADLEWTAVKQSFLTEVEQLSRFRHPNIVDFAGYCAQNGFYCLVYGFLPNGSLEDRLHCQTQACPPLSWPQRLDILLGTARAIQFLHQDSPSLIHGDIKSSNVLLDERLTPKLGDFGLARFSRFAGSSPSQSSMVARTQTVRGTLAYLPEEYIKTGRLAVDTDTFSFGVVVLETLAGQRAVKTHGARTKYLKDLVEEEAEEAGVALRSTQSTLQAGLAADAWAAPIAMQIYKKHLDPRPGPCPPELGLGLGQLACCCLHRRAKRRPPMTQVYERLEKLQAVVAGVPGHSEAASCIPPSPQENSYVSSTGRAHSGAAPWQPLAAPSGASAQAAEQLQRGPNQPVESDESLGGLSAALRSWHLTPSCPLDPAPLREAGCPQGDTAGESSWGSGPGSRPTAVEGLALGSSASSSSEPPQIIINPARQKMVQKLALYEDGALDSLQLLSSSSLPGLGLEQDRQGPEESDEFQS
Mitogen-activated protein kinase 8 (Homo sapiens), sequence (P45983 whole entry): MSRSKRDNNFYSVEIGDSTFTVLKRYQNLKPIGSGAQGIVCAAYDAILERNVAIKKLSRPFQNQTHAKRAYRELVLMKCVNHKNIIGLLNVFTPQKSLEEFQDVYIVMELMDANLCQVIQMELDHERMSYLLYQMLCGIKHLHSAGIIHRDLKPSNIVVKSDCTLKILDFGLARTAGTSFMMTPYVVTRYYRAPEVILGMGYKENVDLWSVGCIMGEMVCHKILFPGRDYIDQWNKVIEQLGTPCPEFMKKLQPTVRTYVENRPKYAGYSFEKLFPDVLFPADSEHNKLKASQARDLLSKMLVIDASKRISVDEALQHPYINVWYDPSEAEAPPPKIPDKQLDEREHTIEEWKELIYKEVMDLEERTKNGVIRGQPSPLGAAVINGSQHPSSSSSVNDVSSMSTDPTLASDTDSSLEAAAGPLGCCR
Tyrosine-protein kinase JAK2 (Homo sapiens), sequence (O60674 whole entry): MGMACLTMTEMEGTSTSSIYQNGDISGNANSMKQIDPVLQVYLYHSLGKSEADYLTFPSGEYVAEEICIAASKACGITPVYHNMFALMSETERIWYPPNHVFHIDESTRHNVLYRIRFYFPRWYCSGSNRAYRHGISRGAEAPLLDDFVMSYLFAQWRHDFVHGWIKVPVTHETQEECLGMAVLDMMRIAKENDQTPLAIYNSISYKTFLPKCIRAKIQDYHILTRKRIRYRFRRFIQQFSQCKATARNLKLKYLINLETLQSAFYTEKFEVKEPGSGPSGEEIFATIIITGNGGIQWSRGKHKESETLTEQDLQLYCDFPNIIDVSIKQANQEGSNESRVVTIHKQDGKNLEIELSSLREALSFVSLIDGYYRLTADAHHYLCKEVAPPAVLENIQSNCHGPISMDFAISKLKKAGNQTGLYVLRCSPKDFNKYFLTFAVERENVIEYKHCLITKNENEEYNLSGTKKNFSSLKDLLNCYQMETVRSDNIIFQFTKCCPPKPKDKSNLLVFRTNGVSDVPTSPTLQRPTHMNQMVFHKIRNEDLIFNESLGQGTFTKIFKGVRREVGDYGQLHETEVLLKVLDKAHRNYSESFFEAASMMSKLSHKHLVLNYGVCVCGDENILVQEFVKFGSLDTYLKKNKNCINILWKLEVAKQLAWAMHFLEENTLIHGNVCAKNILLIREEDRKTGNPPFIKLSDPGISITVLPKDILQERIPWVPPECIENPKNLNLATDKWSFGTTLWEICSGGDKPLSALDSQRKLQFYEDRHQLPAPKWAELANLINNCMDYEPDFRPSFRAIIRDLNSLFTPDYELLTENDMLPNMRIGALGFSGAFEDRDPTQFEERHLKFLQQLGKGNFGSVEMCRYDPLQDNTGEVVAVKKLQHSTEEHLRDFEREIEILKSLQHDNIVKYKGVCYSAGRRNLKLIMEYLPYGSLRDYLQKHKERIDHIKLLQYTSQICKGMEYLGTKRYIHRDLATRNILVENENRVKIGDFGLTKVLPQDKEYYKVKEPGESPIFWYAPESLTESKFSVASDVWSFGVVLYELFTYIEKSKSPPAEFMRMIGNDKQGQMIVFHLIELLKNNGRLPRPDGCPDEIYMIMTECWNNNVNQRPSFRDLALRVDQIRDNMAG
Mitogen-activated protein kinase 9 (Homo sapiens), sequence (P45984 whole entry, looked up): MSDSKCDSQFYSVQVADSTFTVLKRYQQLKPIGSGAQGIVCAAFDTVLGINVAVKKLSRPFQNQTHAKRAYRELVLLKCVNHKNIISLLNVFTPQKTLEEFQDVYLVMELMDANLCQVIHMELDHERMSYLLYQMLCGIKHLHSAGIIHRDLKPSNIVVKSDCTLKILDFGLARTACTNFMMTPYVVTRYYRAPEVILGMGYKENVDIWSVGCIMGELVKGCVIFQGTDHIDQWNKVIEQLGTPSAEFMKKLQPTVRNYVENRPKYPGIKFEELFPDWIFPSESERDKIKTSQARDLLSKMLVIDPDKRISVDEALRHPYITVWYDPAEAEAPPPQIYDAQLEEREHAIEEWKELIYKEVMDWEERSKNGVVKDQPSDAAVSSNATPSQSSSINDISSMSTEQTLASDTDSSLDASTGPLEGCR
Insulin receptor (Homo sapiens), sequence (P06213 28-758 limits assumed): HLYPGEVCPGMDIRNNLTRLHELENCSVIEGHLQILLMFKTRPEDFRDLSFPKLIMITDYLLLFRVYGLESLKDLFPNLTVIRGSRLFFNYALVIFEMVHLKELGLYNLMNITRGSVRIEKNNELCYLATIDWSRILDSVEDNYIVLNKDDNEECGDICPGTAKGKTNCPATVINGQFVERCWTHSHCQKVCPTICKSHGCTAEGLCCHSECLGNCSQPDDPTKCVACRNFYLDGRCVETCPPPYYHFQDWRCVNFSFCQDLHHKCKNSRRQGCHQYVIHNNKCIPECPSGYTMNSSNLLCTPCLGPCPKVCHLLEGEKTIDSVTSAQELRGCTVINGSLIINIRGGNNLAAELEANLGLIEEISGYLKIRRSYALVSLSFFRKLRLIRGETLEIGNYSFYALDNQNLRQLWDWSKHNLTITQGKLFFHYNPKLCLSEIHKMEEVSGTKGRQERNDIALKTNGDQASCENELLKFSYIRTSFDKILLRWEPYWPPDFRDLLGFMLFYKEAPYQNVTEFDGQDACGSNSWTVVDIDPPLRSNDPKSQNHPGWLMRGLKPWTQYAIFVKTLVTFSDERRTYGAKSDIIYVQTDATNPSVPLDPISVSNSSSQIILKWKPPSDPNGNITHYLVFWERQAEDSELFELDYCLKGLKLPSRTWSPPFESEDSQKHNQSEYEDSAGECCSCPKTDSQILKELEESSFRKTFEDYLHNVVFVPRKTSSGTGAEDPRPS
Insulin receptor (Homo sapiens), sequence (P06213 763-1382 limits assumed): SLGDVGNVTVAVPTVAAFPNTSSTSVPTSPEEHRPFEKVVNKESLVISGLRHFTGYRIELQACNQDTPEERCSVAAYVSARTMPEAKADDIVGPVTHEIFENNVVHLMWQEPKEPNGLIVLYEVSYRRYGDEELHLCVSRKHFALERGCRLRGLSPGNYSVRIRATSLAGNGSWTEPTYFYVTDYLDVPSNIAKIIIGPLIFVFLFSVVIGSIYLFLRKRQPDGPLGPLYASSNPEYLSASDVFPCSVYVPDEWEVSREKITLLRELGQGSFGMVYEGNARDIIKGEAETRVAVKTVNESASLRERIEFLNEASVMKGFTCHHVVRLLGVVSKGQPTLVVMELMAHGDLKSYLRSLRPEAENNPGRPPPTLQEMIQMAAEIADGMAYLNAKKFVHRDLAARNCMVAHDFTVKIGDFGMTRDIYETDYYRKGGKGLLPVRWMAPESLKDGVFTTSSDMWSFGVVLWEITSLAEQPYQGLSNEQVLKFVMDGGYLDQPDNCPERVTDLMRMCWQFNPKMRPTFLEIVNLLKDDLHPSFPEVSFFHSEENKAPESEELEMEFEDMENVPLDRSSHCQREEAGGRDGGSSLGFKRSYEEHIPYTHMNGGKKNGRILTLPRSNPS
Mitogen-activated protein kinase 10 (Homo sapiens), sequence (P53779 whole entry): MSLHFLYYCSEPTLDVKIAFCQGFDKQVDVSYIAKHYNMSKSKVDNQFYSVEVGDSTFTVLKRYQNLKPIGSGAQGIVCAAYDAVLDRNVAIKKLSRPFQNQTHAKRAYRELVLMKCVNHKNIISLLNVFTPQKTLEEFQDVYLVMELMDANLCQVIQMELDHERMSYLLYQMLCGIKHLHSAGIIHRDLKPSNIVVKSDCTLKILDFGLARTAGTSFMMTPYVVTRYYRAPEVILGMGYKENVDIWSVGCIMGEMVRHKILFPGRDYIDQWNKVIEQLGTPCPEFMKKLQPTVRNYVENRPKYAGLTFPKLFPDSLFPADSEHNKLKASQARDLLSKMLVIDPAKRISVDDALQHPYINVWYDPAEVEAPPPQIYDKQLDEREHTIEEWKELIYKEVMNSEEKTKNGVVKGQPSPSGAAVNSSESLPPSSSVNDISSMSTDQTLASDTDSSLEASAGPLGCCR

Consider `NCCNc1ncc(C(N)=O)c(Nc2cccc(C(F)(F)F)c2)n1`, for which the residual activity in experiment [1] is 77%; in experiment [2], 74%; in [3], 34%; in experiment [4] it was 51%; in experiment [5], 142%; in [6], 55%. In addition, the residual activity in [7] is 116%; in experiment [8], 106%; in experiment [9], 103%; in experiment [10] it was 76%; in [11], 79%.

On to `NC(=O)Nc1sc(-c2ccc(F)cc2)cc1C(N)=O`, for which the residual activity in [12] stood at 84%; in experiment [13], 49%; in experiment [14] it was 46%; in experiment [4] it was 9%; in experiment [5] it was 69%; in experiment [6], 3%. Further, the residual activity worked out at 22% in [15]; 1% in experiment [16]; 4% in experiment [17]; 0% in experiment [18]; 42% in experiment [7]; 5% in [8]. The residual activity in experiment [19] amounted to 94%; in experiment [20], 52%; in [9] it was 84%; in [10], 67%; in [11] it was 60%.

As to `CCCCc1c(-c2ccc(OC)cc2)[nH]c2nccnc12`, the residual activity amounted to 66% in [2]; 75% in experiment [3]; 62% in experiment [12]; 81% in experiment [13]; 79% in experiment [14]; 65% in experiment [4]. Also, the residual activity was determined as 100% in experiment [5]; 88% in experiment [6]; 82% in experiment [15]; 92% in [16]; 71% in experiment [17]; 49% in experiment [18]. Besides, the residual activity in [7] amounted to 81%; in [8], 86%; in [19] it was 105%; in experiment [9] it was 91%; in experiment [10], 109%; in [11], 48%.

`O=C1Cc2c([nH]c3ccc(Br)cc23)-c2ccccc2N1`: the residual activity in experiment [2] amounted to 93%; in experiment [3], 81%; in experiment [12], 94%; in experiment [13], 68%; in experiment [14] it was 81%; in [4], 36%. Moreover, the residual activity came to 82% in experiment [6]; 83% in experiment [15]; 100% in experiment [17]; 71% in experiment [18]; 71% in experiment [8]; 95% in [19]. Also, the results for the residual activity in [20], in experiment [9] and in experiment [10] were 88%, 87% and 97%, respectively.

With `O=C(O)/C=C/c1cc(Br)c(Br)c(Br)c1Br`, the residual activity came to 141% in experiment [1]; 100% in [2]; 90% in experiment [3]; 101% in [12]; 68% in [13]; 94% in [4]. Moreover, the residual activity in experiment [17] was 87%; in experiment [18] it was 58%; in [7], 102%; in experiment [8] it was 34%; in [19], 108%; in experiment [20], 72%. Moreover, the residual activity in experiment [9] was determined as 100%; in experiment [10], 72%; in experiment [11] it was 99%.

Take `Nc1ncnc2c1c(-c1ccc(Oc3ccccc3)cc1)cn2C1CCCC1`: the residual activity in [1] is 109%; in experiment [2], 90%; in [3] it was 50%; in experiment [12], 83%; in [13], 74%; in [14], 94%. The residual activity was 114% in experiment [5]; 15% in [6]; 58% in experiment [15]; 4% in experiment [16]; 96% in experiment [17]; 124% in experiment [18]. For the same compound, the residual activity in [7] was determined as 91%; in experiment [8], 65%; in experiment [19], 100%; in [20], 64%; in experiment [9] it was 104%; in experiment [10], 92%. Also, the residual activity in [11] worked out at 77%.

Consider `CSc1nc(-c2ccc(F)cc2)c(-c2ccnc(NC(C)c3ccccc3)c2)[nH]1` (stereo not given), for which the residual activity in experiment [1] came to 93%; in [2], 102%; in [3] it was 98%; in experiment [14] it was 23%; in experiment [4], 13%; in [6] it was 73%. The residual activity in [15] is 70%; in [16] it was 53%; in experiment [19] it was 90%; in [20] it was 32%; in experiment [9], 39%; in experiment [10], -6%. Also, the residual activity in experiment [11] is 4%.

For `O=C1NC(=O)c2c1c1c3ccccc3[nH]c1n1cncc21`, the residual activity in [1] amounted to 15%; in experiment [2], 31%; in experiment [3], 19%; in experiment [12], 76%; in experiment [13] it was 66%; in [14], 61%. Moreover, the residual activity turned out to be 56% in experiment [4]; 5% in [5]; 3% in experiment [6]; 85% in [15]; 44% in experiment [16]; 97% in [17]. For the same compound, the residual activity was 93% in experiment [18]; 83% in experiment [7]; 58% in experiment [8]; 89% in experiment [19]; 75% in experiment [20]; 67% in [9]. The values for the residual activity in experiment [10] and in [11] were 49% and 25%, respectively.

Regarding `O=C(NC(NC(=S)Nc1ccc(F)c([N+](=O)[O-])c1)C(Cl)(Cl)Cl)C(c1ccccc1)c1ccccc1` (stereo not given), the residual activity was determined as 96% in [1]; 98% in experiment [2]; 93% in experiment [3]; 126% in experiment [5]; 78% in [8]; 102% in experiment [20]. In addition, the residual activity in experiment [11] was found to be 92%.

Turning to `N#C/C(=C1/Nc2ccccc2S1)c1ccnc(NCCc2cccnc2)n1`, the residual activity was found to be 137% in [1]; 98% in experiment [2]; 83% in experiment [3]; 80% in experiment [12]; 70% in experiment [13]; 80% in [14]. Also, the residual activity in experiment [4] amounted to 31%; in experiment [5] it was 132%; in experiment [6] it was 63%; in [7], 95%; in experiment [8] it was 48%; in [19], 67%. In experiment [20], the residual activity is 55%.

Take `CCCC(=O)Oc1ccc2[nH]c(C(=O)c3cc4ccccc4[nH]3)cc2c1`: the residual activity in experiment [1] is 77%; in [2], 90%; in [3], 89%; in experiment [12], 85%; in [13] it was 69%; in experiment [5] it was 134%. In addition, the residual activity stood at 80% in [6]; 105% in experiment [15]; 101% in [16]; 103% in experiment [17]; 100% in [18]; 94% in [19]. The figures for the residual activity in experiment [20], in experiment [10] and in experiment [11] were 81%, 89% and 69%, respectively.

Regarding `COc1ccc2c(c1)c(C1=C(c3c[nH]c4ccccc34)C(=O)NC1=O)cn2CCCN(C)C`, the residual activity stood at 73% in [1]; 97% in experiment [2]; 71% in experiment [3]; 81% in experiment [12]; 75% in experiment [13]; 122% in [5]. In addition, the residual activity in experiment [6] was found to be 67%; in [15], 101%; in [16], 79%; in experiment [17], 114%; in [18], 81%; in experiment [7], 102%. Further, the residual activity in [8] was determined as 50%; in experiment [19] it was 104%; in experiment [20], 57%; in experiment [9] it was 111%; in experiment [11] it was 74%.
